High-throughput results as filed in PubChem.
Shown are actives, neighbours in structure and some others; about 5.4% of the full set was active somewhere.
Calb FLC – C. albicans growth inhibition with fluconazole, primary screen, CaCi-2 strain, Alamar Blue fluorescence; growth inhibition, % (concentration not given with the values); AID 1979, 2009; C. albicans CaCi-2 (fluconazole-resistant clinical isolate) + fluconazole, 48 h; hit rate 0.57% among 300,000;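 active means growth inhibition above about 58% in most replicates, limit read from the data, passing the limit was not always enough; inconclusive means exactly half the replicates above a set limit; inactive means most replicates below a set limit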;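 further: all wells also contain fluconazole at 8 µg/ml as a sub-toxic cotreatment; 0% = median of DMSO wells and 100% = median of geldanamycin control wells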
MPTP block – mitochondrial permeability transition pore inhibitors, primary screen, biochemical, isolated mouse mitochondria, absorbance. Ca2+ swelling absorbance, 30 min. inhibition, % at 10 µM. hit rate 1.4% among 360,000;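 active means inhibition of 50% or more, scaled per plate between neutral and stimulator controls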;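 further: 0% = DMSO wells given calcium and 100% = 1 mM EGTA wells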
Mdm2 MdmX PPI – inhibitors of human Mdm2-MdmX association, primary screen, cell-based, luminescence, split luciferase, SaOS-2, uHTS; Protein Mdm4 (Homo sapiens) + E3 ubiquitin-protein ligase Mdm2 (Homo sapiens), …; SaOS-2 split-luciferase Mdm2/MdmX complementation; inhibition, % at 8 µM; hit rate 3% among 330,000;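 active means inhibition of at least 50% at 8 µM in the primary screen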
Target sequence (O15151 whole entry, looked up): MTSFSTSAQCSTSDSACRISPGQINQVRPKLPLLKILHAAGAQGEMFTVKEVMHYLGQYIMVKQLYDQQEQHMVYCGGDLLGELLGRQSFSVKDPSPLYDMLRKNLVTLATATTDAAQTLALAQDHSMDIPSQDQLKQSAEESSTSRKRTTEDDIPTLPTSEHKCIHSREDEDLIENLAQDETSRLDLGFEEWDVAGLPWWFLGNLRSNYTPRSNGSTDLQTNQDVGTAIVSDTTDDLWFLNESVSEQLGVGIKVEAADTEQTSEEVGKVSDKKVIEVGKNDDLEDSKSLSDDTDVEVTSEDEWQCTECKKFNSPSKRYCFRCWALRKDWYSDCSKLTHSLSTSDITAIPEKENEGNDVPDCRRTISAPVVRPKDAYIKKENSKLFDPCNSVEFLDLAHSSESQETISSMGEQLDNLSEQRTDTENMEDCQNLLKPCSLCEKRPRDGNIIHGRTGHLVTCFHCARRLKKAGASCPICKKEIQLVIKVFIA
Target sequence (Q00987 whole entry, looked up): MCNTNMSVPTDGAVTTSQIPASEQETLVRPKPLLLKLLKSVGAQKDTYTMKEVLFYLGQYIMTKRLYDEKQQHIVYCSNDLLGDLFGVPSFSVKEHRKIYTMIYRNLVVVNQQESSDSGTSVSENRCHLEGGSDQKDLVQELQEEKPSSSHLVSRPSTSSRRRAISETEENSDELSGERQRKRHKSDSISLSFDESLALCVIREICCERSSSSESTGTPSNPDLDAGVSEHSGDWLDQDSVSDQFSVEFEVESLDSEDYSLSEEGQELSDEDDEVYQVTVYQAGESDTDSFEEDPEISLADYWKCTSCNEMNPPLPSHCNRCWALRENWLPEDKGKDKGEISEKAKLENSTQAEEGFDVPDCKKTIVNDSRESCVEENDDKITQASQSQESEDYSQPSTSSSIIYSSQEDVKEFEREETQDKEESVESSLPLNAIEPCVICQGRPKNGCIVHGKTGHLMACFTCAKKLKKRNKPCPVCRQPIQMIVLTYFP
CSC inhib – cancer stem cell viability inhibitors, primary screen, luminescence. cancer stem cell-like cells viability. inhibition, % at 7.5 µM. hit rate 1.1% among 300,000; in the data active means inhibition above about 75%; inconclusive means no clear call, values can overlap the other calls; tested in HMLE shEcad cells
SKKanGAS inh – S. pyogenes SKKanGAS growth inhibitors in kanamycin, primary screen, streptokinase expression inhibitor project, SKKanGAS strain, BacTiter-Glo luminescence. AID 1662, 2009. inhibition, % at 7.5 µM. 6 h. hit rate 1.3% among 300,000;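 active means mean replicate score, as percent of positive control median, at least 50; inconclusive means mean below 50 but one replicate at or above 50; inactive means mean and every replicate below 50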;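 further: strain carries kanamycin resistance gene driven by streptokinase promoter and grows in 40 µg/ml kanamycin; loss of luminescence reflects streptokinase promoter inhibition or plain growth inhibition; 0% = median of DMSO wells and 100% = positive control at its reference dose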
Beta cell apopt – inhibitors of cytokine-induced beta cell apoptosis, primary screen, luminescence | INS-1E cytokine-induced death, ATP luminescence, 48 h; percent of positive-control rescue, neutral wells zero | protection from apoptosis, % (test concentration not listed) | hit rate 0.8% among 300,000;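 active means Every replicate reaches about 75%, or at least half do and their mean reaches it too, limit read from the data; inconclusive means At least half of replicates reach the limit but their mean does not; inactive means Under half of replicates reach the limit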;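 further: 0% = cytokine-treated negative control wells and 100% = positive control rescue; higher means more ATP so stronger rescue from cytokine killing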
Mdm2-MdmX conf – Mdm2-MdmX complex disruptors, retested hits, confirmation, luminescence, single concentration; Mdm2-MdmX binding, luminescent assay; hit rate 55% among 10,000; inhibition, % at 8 µM; shares compounds with Mdm2 MdmX PPI; in the data active means inhibition above about 40%
Full FLuc ctr – full-length luciferase signal inhibition, confirmation, counter-screen for Mdm2/MdmX interaction inhibitor project, cell-based, single concentration, SaOS-2; shares compounds with Mdm2 MdmX PPI; SaOS-2 full-length luciferase counterscreen, luminescence; inhibition, % at 8 µM; hit rate 77% among 6,200; AID 504607, 2011;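 active means mean inhibition at 8 µM reaching about 37%, which flags the compound as non-specific, limit read from the data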;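 further: p53-null SaOS-2 cells with luciferase driven by a doxycycline-inducible promoter; compound on cells about two nights before reading with doxycycline added after day one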
The depositor's hits bear a star; ? = inconclusive; / = no result shown.

SMILES	Calb FLC	MPTP block	Mdm2 MdmX PPI	CSC inhib	SKKanGAS inh	Beta cell apopt	Mdm2-MdmX conf	Full FLuc ctr
COc1ccc(/C=N/n2cnc3c([nH]c4ccc(F)cc43)c2=O)cc1CSc1ccccn1	-3.3	1.0	94.4*	-12.9	9.3	52.9	27.6	/
COc1cc(C)ccc1OCc1cc(C(=O)N2CCN(C)C[C@@H]2c2ccccc2)no1	-1.6	-1.9	-21.1	5.5	-9.2	-0.5	/	/
COc1cc(/C=N/NC(=O)c2cc(-c3cccc(OC(C)C)c3)nc3ccccc23)ccc1O	23.0	3.5	87.9*	32.2	25.1	5.5	59.0*	57.2*
O=C(Cn1cnc2c(NCc3ccccc3)ncnc21)NCc1nc2ccccc2[nH]1	/	-0.5	2.2	/	/	/	/	/
COCCNc1nc2c(S(=O)(=O)c3cc(C)ccc3C)nnn2c2ccccc12	-1.5	15.9	18.6	-0.6	11.5	4.5	/	/
O=C(/C=C/c1ccc(Cl)c([N+](=O)[O-])c1)Nc1cccc(NC(=O)c2ccco2)c1	43.2	12.4	53.1*	?	4.9	1.1	22.2	/
O=[N+]([O-])c1ccc(/C=C/c2ccc3cccc([N+](=O)[O-])c3n2)cc1	-0.2	-2.0	1.6	7.8	-0.6	4.8	/	/
Cc1ccc(Cc2cnc(NC(=O)CN3CCOCC3)s2)cc1Cl	7.6	-0.8	1.7	-0.1	14.3	-0.5	/	/
COc1ccc(C(=O)CCN2CCCCCC2)cc1	-5.3	35.1	8.5	12.5	-2.7	-15.7	/	/
NS(=O)(=O)c1ccc2nc(NC(=O)c3ccc4c(c3)OCCO4)sc2c1	/	-0.5	76.1*	1.4	-2.1	-8.0	23.6	/
Cc1cc(C)c2nc(NNC(=O)c3ccc(S(=O)(=O)N4CCCCC4)cc3)sc2c1	3.6	2.4	71.6*	102.2*	?	71.1	45.5*	47.2*
Cc1ccc(C)c(N2CCN(S(=O)(=O)c3c(C)noc3/C=C/N(C)C)CC2)c1	8.6	1.3	56.0*	40.9	26.2	-2.0	28.4	/
CC(=O)Nc1ccc2c(c1)n(C)c(=O)n2C	13.0	-1.7	65.6*	-0.8	-3.4	-3.1	10.3	/
COc1cc(/C=N/Nc2ccccc2)ccc1O	-12.9	-0.1	-26.6	40.6	9.9	-0.9	/	/
COC(=O)c1ccccc1NC(=O)c1c(O)c2c([nH]c1=O)CCCC2	1.1	1.2	56.2*	6.3	1.7	0.4	10.6	/
COc1ccc([N+](=O)[O-])cc1N(CC(O)CN(CC(C)C)CC(C)C)S(=O)(=O)c1ccccc1 (configuration not stated)	-5.1	1.7	13.4	-10.9	-10.0	3.5	/	/
O=C(c1ccccc1)N1CCN(C(=S)NCc2ccc3c(c2)OCO3)CC1	-10.4	2.5	-21.6	-6.4	-13.6	-0.8	/	/
Cc1ccc(C(=O)N/C(=C\c2ccc(-c3ccc(Cl)cc3)o2)C(=O)NCCCN(C)C)cc1	?	43.7	93.3*	6.4	10.0	109.7*	94.4*	52.2*
Cn1c2ccccc2c(=O)c2c(=O)n(C3CCCCC3)c(-c3ccco3)nc21	-4.1	4.8	79.7*	9.7	43.9	/	65.8*	90.0*
COC(=O)C1C2CC3c4[nH]c5cc(OC)ccc5c4CCN3CC2CC(OC(=O)CC(C)=O)C1OC (configuration not stated)	/	-0.7	/	/	/	/	/	/
CCOC(=O)N1CCN(S(=O)(=O)c2ccc(C(=O)NNc3nc4c(C)cc(C)cc4s3)cc2)CC1	29.2	0.6	80.2*	125.5*	22.1	96.9*	70.5*	48.4*
O=c1c2cc(Br)ccc2nc(-c2cccc(C(F)(F)F)c2)n1O	90.3*	6.3	55.5*	13.9	111.1*	7.4	42.1*	29.9
CC(C)(C)C(=O)N1CCn2c1nc1ccccc12	5.5	1.2	8.3	-14.0	0.8	-6.1	/	/
CN1C(=O)c2cccc3c(S(=O)(=O)Nc4ccccn4)ccc1c23	-6.3	-1.8	55.6*	2.7	-0.4	-5.7	41.2*	78.7*
CCOc1ccccc1NC(=O)[C@@H](NC(=O)c1ccccc1F)C(C)C	-5.2	1.0	4.7	-0.2	-1.9	-6.4	/	/
